The values that follow come from PubChem BioAssay (EPA / NIEHS).

What is called AC50 is the concentration giving half of the maximal activity seen.

The source made the active and inactive calls. How the source made its calls: active means hit-call score of the fitted dose curve at least 0.9, where 1 is the maximum; inactive means score below 0.9.

Read-out in experiment [1]: Urokinase-type plasminogen activator receptor (uPAR), PLAUR (gene 5329)
Kind of experiment: BSK_4H_uPAR: BioMAP Diversity Plus: 4H Assay for Urokinase-type plasminogen activator receptor (uPAR) Biomarker Activity (AID 2283030). Particulars: primary human endothelial cells (HUVEC); actives raise or lower the signal. In short, it runs like this:
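Cell-surface uPAR ELISA signal, measured 24 h after dosing human umbilical vein endothelial cells, was analyzed with bidirectional fitting relative to DMSO. Parallel SRB staining of total protein tracked overt cytotoxicity.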

Read-out in experiment [2]: Vascular endothelial growth factor receptor 2 (Homo sapiens) (UniProt P35968)
Kind of experiment: BSK_4H_VEGFRII: BioMAP Diversity Plus: 4H Assay for Vascular endothelial growth factor receptor 2 (VEGFR2) Biomarker Activity (AID 2283031).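 On AC50: cell-surface VEGFR2 protein level quantified by ELISA.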 To be noted: primary human endothelial cells (HUVEC); actives raise or lower the signal. The essentials:
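ELISA read-out of VEGFRII in primary human umbilical vein endothelium, taken 24 h after chemical treatment. Responses are expressed relative to DMSO, with bidirectional fitting.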

Read-out in experiment [3]: Human Leukocyte Antigen - DR isotype (HLADR), HLA-DRA (gene 3122)
Kind of experiment: BSK_BE3C_HLADR: BioMAP Diversity Plus: BE3C Assay for Human Leukocyte Antigen - DR isotype (HLADR) Biomarker Activity (AID 2283032). Particulars: primary human bronchial epithelial cells; actives raise or lower the signal. In short, it runs like this:
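Human primary bronchial epithelial cells (BE3C system) exposed to compound for 24 hours; cell-surface HLA-DR measured by ELISA, fitted bidirectionally relative to DMSO. Total protein by SRB in parallel cultures tracked cytotoxicity.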

Read-out in experiment [4]: Vascular cell adhesion molecule 1 (VCAM1), VCAM1 (gene 7412)
Kind of experiment: BSK_4H_VCAM1: BioMAP Diversity Plus: 4H Assay for Vascular cell adhesion molecule 1 (VCAM1) Biomarker Activity (AID 2283033). To be noted: primary human endothelial cells (HUVEC); actives raise or lower the signal. The essentials:
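Primary human umbilical vein endothelial cells, 4H stimulation system, treated for 24 h; cell-surface VCAM-1 quantified by ELISA. Bidirectional fitting against DMSO; cytotoxicity tracked by SRB total-protein staining in parallel cultures.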

Read-out in experiment [5]: Interferon-gamma inducible Protein 10 (IP10), CXCL10 (gene 3627)
Kind of experiment: BSK_BE3C_IP10: BioMAP Diversity Plus: BE3C Assay for Interferon-gamma inducible Protein 10 (IP10) Biomarker Activity (AID 2283034). To be noted: primary human bronchial epithelial cells; actives raise or lower the signal. The essentials: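 Primary human bronchial epithelial cells, with IP-10 measured by ELISA 24 hours after chemical dosing. Bidirectional fit against DMSO; cytotoxicity checked by SRB total protein staining in parallel cultures.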

Read-out in experiment [6]: Monokine induced gamma interferon (MIG), CXCL9 (gene 4283)
Nature of the experiment: BSK_BE3C_MIG: BioMAP Diversity Plus: BE3C Assay for Monokine induced gamma interferon (MIG) Biomarker Activity (AID 2283035). Particulars: primary human bronchial epithelial cells; actives raise or lower the signal. In short, it runs like this: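 Primary human bronchial epithelial cells treated for 24 h; MIG levels measured by ELISA, fitted bidirectionally versus DMSO. Parallel SRB total-protein staining assessed cytotoxicity.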

Read-out in experiment [7]: Transforming growth factor beta 1 (TGFb1), TGFB1 (gene 7040)
Nature of the experiment: BSK_BE3C_TGFb1: BioMAP Diversity Plus: BE3C Assay for Transforming growth factor beta 1 (TGFb1) Biomarker Activity (AID 2283036). Particulars: primary human bronchial epithelial cells; actives raise or lower the signal. In short, it runs like this: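 Primary human bronchial epithelial cells dosed with chemical; TGF-b1 measured by ELISA 24 h after dosing. Bidirectional curve fitting against DMSO negative control; SRB total-protein staining in parallel cultures gauged cytotoxicity.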

Read-out in experiment [8]: Plasminogen activator inhibitor-1 (PAI1), SERPINE1 (gene 5054)
Nature of the experiment: BSK_BE3C_PAI1: BioMAP Diversity Plus: BE3C Assay for Plasminogen activator inhibitor-1 (PAI1) Biomarker Activity (AID 2283037). Particulars: primary human bronchial epithelial cells; actives raise or lower the signal. The essentials:
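Primary human bronchial epithelial cells (BE3C system) exposed 24 h; PAI-1 quantified by ELISA. Parallel sulforhodamine B staining of total protein flags cytotoxicity. Bidirectional fit versus DMSO.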

Read-out in experiment [9]: urokinase plasminogen activator (uPA), PLAU (gene 5328)
Kind of experiment: BSK_BE3C_uPA: BioMAP Diversity Plus: BE3C Assay for urokinase plasminogen activator (uPA) Biomarker Activity (AID 2283038).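 Further: uPA protein level quantified by ELISA in cell cultures; uPA read one day after compound addition.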 Particulars: primary human bronchial epithelial cells; actives raise or lower the signal. In short, it runs like this:
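Bronchial epithelial cells (human, primary); chemical 24 h; uPA by ELISA; bidirectional fit vs DMSO. SRB (0.1%, after 10% TCA fixation, 560 nm) in parallel cultures for cytotoxicity.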

Read-out in experiment [10]: Urokinase-type plasminogen activator receptor (uPAR), PLAUR (gene 5329)
Nature of the experiment: BSK_BE3C_uPAR: BioMAP Diversity Plus: BE3C Assay for Urokinase-type plasminogen activator receptor (uPAR) Biomarker Activity (AID 2283039).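 On outcome: cells exposed to compound for one day before measurement.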 Particulars: primary human bronchial epithelial cells; actives raise or lower the signal. In short, it runs like this: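 Primary human bronchial epithelial cells dosed for 24 h; uPAR quantified by ELISA with bidirectional fitting against DMSO. Overt cytotoxicity assessed in parallel cultures by SRB total-protein staining (0.1% SRB, 560 nm).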

Read-out in experiment [11]: Interleukin-6 (IL6), IL6 (gene 3569)
Nature of the experiment: BSK_CASM3C_IL6: BioMAP Diversity Plus: CASM3C Assay for Interleukin-6 (IL6) Biomarker Activity for (AID 2283040). Particulars: primary human coronary artery smooth muscle cells; actives raise or lower the signal.

Read-out in experiment [12]: Tissue plasminogen activator (tPA), PLAT (gene 5327)
Nature of the experiment: BSK_BE3C_tPA: BioMAP Diversity Plus: BE3C Assay for Tissue plasminogen activator (tPA) Biomarker Activity (AID 2283041).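 On outcome: tPA level quantified by ELISA one day after compound addition.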 Particulars: primary human bronchial epithelial cells; actives raise or lower the signal. In short, it runs like this:
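Primary human bronchial epithelial cells in the BE3C system, exposed to compound for 24 h. tPA was quantified by ELISA; DMSO served as baseline, with gain or loss of signal fitted. Cytotoxicity checked in parallel cultures by SRB total-protein staining.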

Read-out in experiment [13]: Interleukin-8 (IL8), CXCL8 (gene 3576)
Nature of the experiment: BSK_CASM3C_IL8: BioMAP Diversity Plus: CASM3C Assay for Interleukin-8 (IL8) Biomarker Activity (AID 2283042).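 Further: IL-8 protein level quantified by ELISA.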 To be noted: primary human coronary artery smooth muscle cells; actives raise or lower the signal.

Read-out in experiment [14]: Human Leukocyte Antigen - DR isotype (HLADR), HLA-DRA (gene 3122)
Kind of experiment: BSK_CASM3C_HLADR: BioMAP Diversity Plus: CASM3C Assay for Human Leukocyte Antigen - DR isotype (HLADR) Biomarker Activity (AID 2283043).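 Further: cell-surface HLA-DR protein level quantified by ELISA.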 Particulars: primary human coronary artery smooth muscle cells; actives raise or lower the signal.

Read-out in experiment [15]: Macrophage colony-stimulating factor (MCSF), CSF1 (gene 1435)
Kind of experiment: BSK_CASM3C_MCSF: BioMAP Diversity Plus: CASM3C Assay for Macrophage colony-stimulating factor (MCSF) Biomarker Activity (AID 2283044).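 Further: M-CSF protein amount quantified by ELISA after 24 h exposure.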 To be noted: primary human coronary artery smooth muscle cells; actives raise or lower the signal.

Read-out in experiment [16]: Low-density lipoprotein receptor (LDLR), LDLR (gene 3949)
Nature of the experiment: BSK_CASM3C_LDLR: BioMAP Diversity Plus: CASM3C Assay for Low-density lipoprotein receptor (LDLR) Biomarker Activity (AID 2283045).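 Further: LDLR protein level on the cell surface quantified by ELISA.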 Particulars: primary human coronary artery smooth muscle cells; actives raise or lower the signal.

Read-out in experiment [17]: Monocyte Chemoattractant Protein-1 (MCP1), CCL2 (gene 6347)
Nature of the experiment: BSK_CASM3C_MCP1: BioMAP Diversity Plus: CASM3C Assay for Monocyte Chemoattractant Protein-1 (MCP1) Biomarker Activity (AID 2283046).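 Further: MCP-1 level quantified by ELISA 24 h after dosing.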 Particulars: primary human coronary artery smooth muscle cells; actives raise or lower the signal.

Experiment [18] in a line: BSK_CASM3C_Proliferation: Cell Proliferation Assessment in the BioMAP Diversity Plus: CASM3C Assay (AID 2283047).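 Further: sulforhodamine B total protein stain as relative cell number at 560 nm; sub-confluent cells exposed 48 h before staining; fitted both ways against DMSO so gain or loss of cell number.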 Particulars: primary human coronary artery smooth muscle cells.
Read-out in experiment [19]: Monokine induced gamma interferon (MIG), CXCL9 (gene 4283)
Nature of the experiment: BSK_CASM3C_MIG: BioMAP Diversity Plus: CASM3C Assay for Monokine induced gamma interferon (MIG) Biomarker Activity (AID 2283048). Particulars: primary human coronary artery smooth muscle cells; actives raise or lower the signal.

Read-out in experiment [20]: serum amyloid A (SAA), SAA1 (gene 6288)
Kind of experiment: BSK_CASM3C_SAA: BioMAP Diversity Plus: CASM3C Assay for serum amyloid A (SAA) Biomarker Activity (AID 2283049).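 Further: SAA protein level quantified by ELISA.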 To be noted: primary human coronary artery smooth muscle cells; actives raise or lower the signal.

Consider `CC/C=C\CCOC(=O)c1ccccc1O`, for which the AC50 is 21.1 µM (active) in experiment [1]; 20 µM (active) in [2]; 20 µM (active) in [3]; 25.1 µM (active) in experiment [4]; 3.97 µM (active) in [11]; 20 µM (active) in [12]. Besides, the AC50 is 32.9 µM (active) in experiment [14]; 31.6 µM (active) in experiment [15]; 14.4 µM (active) in experiment [16]; 20 µM (active) in experiment [17]; 20 µM (active) in [20]. Besides, the result in experiment [5], in [6], in experiment [7], in [8], in [9] and in experiment [10] was inactive. The result in [13], in experiment [18] and in experiment [19] was inactive.

As to `CC=C(C)C(C)=O`, the outcome in experiment [1], in experiment [2], in [3], in experiment [4], in [6] and in [7] was inactive. Further, the outcome in [8], in experiment [9], in experiment [10], in experiment [11], in [12] and in experiment [13] was inactive. Besides, the result in experiment [14], in experiment [15], in experiment [16], in [17], in [18] and in experiment [19] was inactive. The result in [20] was inactive. Also, the AC50 in experiment [5] was 20 µM (active).

Consider `CCN1CN(CC)CN(CC)C1`, for which the outcome in [1], in [2], in [3], in experiment [4], in [5] and in [6] was inactive. Moreover, the outcome in experiment [7], in [8], in experiment [9], in [10], in [11] and in experiment [12] was inactive. Moreover, the result in experiment [13], in [14], in experiment [15], in experiment [16], in [17] and in experiment [18] was inactive. Moreover, the outcome in [19] and in [20] was inactive.

In the case of `CCOC(=O)/C=C\C(=O)OCC`, the result in experiment [1], in [2], in experiment [3], in [4], in experiment [5] and in [6] was inactive. In addition, the result in [7], in experiment [8], in experiment [9], in experiment [10], in experiment [11] and in experiment [12] was inactive. For the same compound, the outcome in experiment [13], in experiment [14], in experiment [15], in experiment [16], in [17] and in [18] was inactive. The outcome in experiment [19] and in experiment [20] was inactive.

For `C=CC(=O)OCCCCCCOC(=O)C=C`, the AC50 in [1] is 20 µM (active); in [2], 20 µM (active); in [4], 20 µM (active); in experiment [5] it was 26 µM (active); in experiment [6] it was 35.7 µM (active); in [10], 11.4 µM (active). The concentration at half-maximal activity (AC50) in experiment [11] is 14.2 µM (active); in experiment [13], 10.1 µM (active); in experiment [14] it was 10.5 µM (active); in experiment [15] it was 18 µM (active); in experiment [16] it was 20 µM (active); in experiment [17] it was 34 µM (active). Moreover, the concentration at half-maximal activity (AC50) in experiment [18] is 20 µM (active); in experiment [19], 23.3 µM (active). For the same compound, the result in experiment [7], in experiment [8], in [9], in [12] and in experiment [20] was inactive.

For the compound `CCCCCCC=O`, the outcome in [1], in experiment [2], in [3], in experiment [4], in [5] and in [6] was inactive. Moreover, the outcome in experiment [7], in experiment [8], in [9], in [10], in [11] and in experiment [12] was inactive. Besides, the result in [13], in experiment [14], in experiment [15], in experiment [16], in experiment [17] and in experiment [19] was inactive. Also, in experiment [20], the result was inactive. Further, the AC50 in experiment [18] was 0.22 µM (active).
